ChEMBL document CHEMBL1157539, “Thousands of chemical starting points for antimalarial lead identification” (Nature, 2010)

What was measured:
Type in all cases: functional
[1] = system: Plasmodium falciparum; test: GSK_TCMDC: Inhibition of Plasmodium falciparum 3D7 in whole red blood cells, using parasite LDH activity as an index of growth. Test compounds present at 2uM
[2] = system: Plasmodium falciparum; test: GSK_TCMDC: Inhibition of Plasmodium falciparum Dd2 in whole red blood cells, using parasite LDH activity as an index of growth. Test compounds present at 2uM
[3] = system: HepG2; test: GSK_TCMDC: Percent inhibition of human HepG2 cell line. Test compounds present at 10uM.

Compound	Inhibition [1] [%]	Inhibition [2] [%]	Inhibition [3] [%]
CN1CCOc2ccc(Nc3nnc(-c4cccc(-c5cccnc5)c4)o3)cc2C1	100	100	0
O=C(NCC1CCCCC1)c1cc(=O)c2ccccc2o1	98	77	0
O=C(O)C(F)(F)F.O=S(=O)(NCCN1CCCC1)c1ccc(-c2ccc(CNC3Cc4ccccc4C3)cc2)s1	100	97	47
Cc1cc(C)cc(OCC(O)CN(CCN2CCOCC2)C(=O)Nc2ccc(Br)cc2)c1.O=C(O)C(F)(F)F (centres undefined)	85	19	7
O=C(NCCCN1CCC(NC(=O)c2ccc(-c3cccnc3)cc2)CC1)c1ccc(Cl)c(Cl)c1.O=C(O)C(F)(F)F	94	23	17
CC(=O)CCc1ccc(OCCN(Cc2ccccc2C(F)(F)F)c2ccc(C#N)c(C(F)(F)F)c2)cc1	100	87	14
CCCCn1c(=N)c(C(=O)NCc2cccnc2)cc2c(=O)n3cccc(C)c3nc21	100	47	7
O=S(=O)(c1c(Cl)cc(Cl)cc1Cl)N1CCCCC(c2ccc(F)c(F)c2)=N1	87	65	5
O=C(Nc1cccc(CN2CCCN(CC3CCCCC3)CC2)c1)c1ccc(Cl)c(Cl)c1.O=C(O)C(F)(F)F	91	15	39
COc1ccc(-c2ccc(NC(=O)c3ccc(Cl)cc3)cc2)cc1CN(C)CCO.O=C(O)C(F)(F)F	92	43	43
Nc1ccc(-c2ccc(NC(=O)Nc3cc(C(F)(F)F)ccc3F)cc2)cn1	99	39	0
COc1ccc2ncc(Cl)c(CCN3CCC(NCc4ccc5c(n4)NC(=O)CO5)CC3)c2c1.Cl	92	26	25
Cc1ccc(OCCCCONC(=O)c2ccccc2)cc1	96	1	6
O=C(/C=C/c1ccc(Cl)c(Cl)c1)N1CCC(CCN2CCC(c3nc4cc(O)ccc4[nH]3)CC2)CC1	100	60	42
COc1cc(CN/C(=N/c2ccc(-c3ccccc3)cc2)Nc2ccc(C#N)cc2O)cc(OC)c1	95	64	0
Cc1cc(N[C@@H](Cc2ccccc2)C(=O)Nc2ccccc2)nc(NCCc2ccccn2)n1.O=C(O)C(F)(F)F	97	50	0
CC(C)c1ccc(N(CC(=O)N/N=C/c2ccc(C(F)(F)F)cc2)S(=O)(=O)c2ccc(C(F)(F)F)cc2)cc1	91	44	2
Cl.O=[N+]([O-])c1ccc(C(O)CNCCc2ccccc2)cc1OCc1ccccc1 (centres undefined)	94	67	0
O=C(O)C(F)(F)F.O=C1CCCN1CCCNCc1ccc(-c2ccc(-c3nc4cc(C(F)(F)F)ccc4[nH]3)s2)cc1	100	96	9
COc1ccc(NC(=O)CCNc2cc(C)nc(NCc3cccc(C)c3)n2)cc1.O=C(O)C(F)(F)F	100	25	14
O=C(Nc1ccc2c(c1)CCC2)N[C@H]1CCN(Cc2ccc(OCCCN3CCCCC3)cc2)C1	96	0	9

Compound	Inhibition [1] [%]	Inhibition [2] [%]	Inhibition [3] [%]
COc1ccc(Nc2ncc(C#N)c(Nc3ccccc3C(N)=O)n2)cc1N1CCN(C)CC1.Cl	93	97	56
COc1ccc(-c2cc(C(F)(F)F)n3ncc(C(=O)Nc4cc(C)ccc4O)c3n2)cc1OC	100	100	2
COC(=O)CCCOc1cc(Cc2cnc(N)nc2N)cc(OC)c1OC	95	0	12
O=C(Nc1ccc(Cn2ncc(N3CCCNCC3)c(Cl)c2=O)cc1)Nc1cccc(SC(F)(F)F)c1.O=C(O)C(F)(F)F	92	33	12
CCOC(=O)c1c(SCc2cccc(F)c2F)[nH]c2ccccc2c1=O	98	95	1
COc1ccc(-c2cc(-c3ccc(S(C)(=O)=O)cc3)cnc2N)cn1	94	99	5
O=C(/C=C/c1ccc(Cl)c(Cl)c1)NCCCCCN1CCC(C(=O)Nc2ccc(Cl)cc2)CC1	100	0	42
Cc1c(-c2ccc3c(c2)C(NCCCN2CCCCC2)CC3)cnc(N)c1C.Cl (centres undefined)	97	3	4
O=C(Nc1nc2cc(S(=O)(=O)NCCc3cccc(F)c3)ccc2n1CCCn1ccnc1)c1ccc(Cl)cc1.O=C(O)C(F)(F)F	90	8	0
Cc1ccc(NC(=O)Nc2ccc(Cl)cc2)cc1-c1ccc(C(=O)Nc2ccncc2)cc1	99	63	54
CN(Cc1cc(C(F)(F)F)cc(C(F)(F)F)c1)C(=O)C(Cc1ccc(F)cc1)C1CCCNC1 (centres undefined)	96	89	10
COc1ccccc1CCNc1nc(C)cc(NCCC(=O)Nc2ccccc2)n1.O=C(O)C(F)(F)F	100	24	7
O=C(Nc1ccnc(N2CCCN(Cc3cccc(O)c3)CC2)c1)c1ccc(F)cc1.O=C(O)C(F)(F)F	90	3	12
CC(C)(C)c1ccc(NC(=O)c2cccc(CN3CCCN(CC4CCCCC4)CC3)c2)cc1.O=C(O)C(F)(F)F	93	47	97
Cc1ccc(CN2CCCN(Cc3cccc(C(=O)Nc4ccc(C(C)(C)C)cc4)c3)CC2)s1.O=C(O)C(F)(F)F	85	4	31
CC(=O)c1ccc(-n2ccnc2)cc1	92	0	0
Cc1cc(NCCC(=O)NCCc2ccccc2)nc(NCCc2ccc(F)cc2)n1.O=C(O)C(F)(F)F	92	7	0
COC(=O)c1cccc(CNCc2ccc(-c3cccc(-c4nc5cccc(C)c5[nH]4)c3)cc2)c1.O=C(O)C(F)(F)F	100	84	0
COC(=O)c1ccc(-c2ccc(-c3cccnc3)cc2C)cc1	100	98	81
Br.CC1(C)NC(N)=NC(=N)N1OCCCc1ccc(Cl)cc1Cl	95	95	54
CNC(=O)c1cncc(/C=C/c2ccccc2S(N)(=O)=O)c1	100	77	17

Compound	Inhibition [1] [%]	Inhibition [2] [%]	Inhibition [3] [%]
N#Cc1ccc(N(CCOc2ccc(Cl)cc2)Cc2ccccc2C(F)(F)F)cc1C(F)(F)F	91	64	3
Cc1nc(N)nc(N)c1CCCOc1ccccc1Br	97	5	53
CCCC(=O)NC(c1cccs1)c1cc(Cl)c2cccnc2c1O (centres undefined)	87	61	51
CCCCCCC(N)c1ccc(OCCCOc2ccc(C(N)CCCCCC)cc2)cc1.Cl (centres undefined)	88	70	100
Nc1nccc(-c2ccc3c(-c4cccc(F)c4)cnc(N)c3c2)n1	93	44	41
CC(C)Sc1nncc(-c2cnnc(SC(C)C)n2)n1	100	100	0
I.N=C(N)NCC=C(c1ccccc1)c1ccccc1	94	83	9
O=C(CCc1c[nH]cn1)Nc1cccc(-c2ccc(-c3nc4ccccc4[nH]3)s2)c1	92	37	11
O=C(Nc1cccc(-c2nn3ccccc3c2-c2ccnc(Nc3ccc(Cc4ccncc4)cc3)n2)c1)c1c(F)cccc1F	97	97	43
COc1ccc2c(c1)nc(CNC(=N)N)n2Cc1ccc(Cl)cc1.Cl	100	99	12
CC1CN(c2cnn(Cc3ccc(NC(=O)Nc4cccc(C(F)(F)F)c4)cc3)c(=O)c2Cl)CC(C)N1.O=C(O)C(F)(F)F (centres undefined)	86	31	0
Cl.FC(F)(F)c1ccc(COc2cc(Cl)ccc2Cn2ccnc2)cc1	95	0	13
CCCN1CCN(CCCNc2c3ccccc3nc3ccccc23)CC1.Cl	99	0	36
Cc1ccc(C)c(NC(=O)Nc2ccc(Nc3nc(C)cc(N4CCOCC4)n3)cc2)c1	98	48	88
COc1cccc([C@@H](CC(=O)Nc2cc(C(F)(F)F)ccc2OC)Nc2ccc(C#N)c3ccccc23)c1	96	53	19
Cc1cc(Br)cnc1CCCCNC1=NC(=O)CN1C	95	26	63
Cc1ccc(NC(=N)Nc2ncccc2OCc2c(F)cccc2Cl)cc1	86	54	78
CCc1cn2c3c(cc(C(=O)N[C@@H](Cc4ccccc4)[C@H](O)CNCCOC)cc13)N(C)S(=O)(=O)CC2.O=CO	98	56	7
COc1ccc2c(CCNc3nc(SC)ncc3C(=O)NCCc3ccc(F)cc3)c[nH]c2c1.O=C(O)C(F)(F)F	91	49	3
O=C(/C=C/c1ccc(Cl)cc1)NCCCCCN1CCCC(C(=O)Nc2cccc(Cl)c2)C1 (centres undefined)	96	4	21
CCC(CC)(Cc1ccccc1)NC(=O)[C@H](CC(C)C)Nc1ccc(C#N)c2ccccc12.O=C(O)C(F)(F)F	90	73	57
